# PubChem BioAssay (NCATS)
# Records with an inconclusive call do not appear. Calls of active or inactive are those of the source. Calls follow the shape of the full dose curve. Peptide text beside a SMILES is read from it.
# Test: Cytotoxicity counterscreen for inhibitors of SARS-CoV-2 cell entry (AID 1645845); also: nearly all actives have a fitted effect of over 50% in size
# Settings: cell viability (SARS-CoV-2 entry assay cells); series mostly up to 57.1 µM; activity change, negative = cytotoxicity: at the top concentration
# Procedure, shortened: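 Counterscreen run in the same HEK293-ACE2 line as the pseudotyped-particle entry assay, without particles. Viability after 48 h at 37 C was read as ATP luminescence, scaled between cell-containing and cell-free wells.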
# % is scaled to controls: 0 for no effect and ±100 for the full control effect; potency is read from the fitted curve at half-maximal effect.
SMILES,"activity change, negative = cytotoxicity",Potency,outcome
Nc1nccc(-c2c(-c3ccc(F)cc3)ncn2C2CCN(Cc3ccon3)CC2)n1,1.37% (inactive),–,–
O=C(NO)C1(CS(=O)(=O)c2ccc(Oc3ccc(Cl)cc3)cc2)CCOCC1,-17.4% (inactive),–,–
COc1cc(N2CCN(C)CC2)ccc1Nc1ncc2c(n1)N(C)c1ccccc1C(=O)N2C,-4.56% (inactive),–,–
CC[C@H](Nc1ncnc2nc[nH]c12)c1oc2ccccc2c(=O)c1-c1cccc(F)c1,-8.72% (inactive),–,–
O=C(NCc1cccc(O)c1)Nc1nc(-c2ccncc2)cs1,-15.4% (inactive),–,–
CSC[C@H]1CN(Cc2c[nH]c3c(N)ncnc23)C[C@@H]1O,-5.66% (inactive),–,–
Nc1ncccc1-c1nc2ccc(-c3ccccc3)nc2n1-c1ccc(C2(N)CCC2)cc1,–,31.6 µM (active),–
CONC(=O)c1ccccc1Nc1cc(Nc2cc(C)nn2C(C)C)ncc1Cl,–,–,inactive
C[C@@H]1CC(=O)Nc2cccc(-c3ccc4c(c3)c(-c3cnn(C)c3)nn4C)c2N1,2.23% (inactive),–,–
Cc1cc(Nc2ncnc3ccc(NC4=NC(C)(C)CO4)cc23)ccc1Oc1ccn2ncnc2c1,-9.28% (inactive),–,–
N#C[C@@H]1C[C@@H]2C[C@@H]2N1C(=O)[C@@H](N)C12CC3CC(CC(O)(C3)C1)C2,–,–,inactive
C=CC(=O)N1CCC[C@H](n2c(=O)n(-c3ccc(Oc4ccccc4)cc3)c3c(N)ncnc32)C1,3.78% (inactive),–,–
CS(=O)(=O)c1ccc(-c2cnc(NCc3ccco3)n3cnnc23)cc1,-11.2% (inactive),–,–
CC1(C)SCCN(S(=O)(=O)c2ccc(OCC#CCO)cc2)[C@H]1C(=O)NO,-5.66% (inactive),–,–
COCC(=O)NC/C=C/c1ccc2ncnc(Nc3ccc(Oc4ccc(C)nc4)c(C)c3)c2c1,-11.9% (inactive),–,–
CN(C)C1CCN(C(=O)c2ccc(NC(=O)Nc3ccc(-c4nc(N5CCOCC5)nc(N5CCOCC5)n4)cc3)cc2)CC1,–,1.12 µM (active),–
CCS(=O)(=O)N1CCN(c2ccc(Nc3ncc(C(N)=O)c(NC4CC4)n3)cc2)CC1,–,25.1 µM (active),–
CN1C(=O)c2sccc2N(C)c2nc(Nc3ccc(S(N)(=O)=O)cc3)ncc21,-18.7% (inactive),–,–
O=C(Nc1cccc(C(F)(F)F)c1)c1cccc2cc(Oc3cc(CO)ncn3)ccc12,–,–,inactive
O=C(Nc1ccc2[nH]nc(-c3ccncc3)c2c1)[C@@H]1CCN(CC(=O)N2CCN(c3ccc(-c4ncccn4)cc3)CC2)C1,1.16% (inactive),–,–

SMILES,"activity change, negative = cytotoxicity",Potency,outcome
CCN(CC)C(=O)Cc1csc(NS(=O)(=O)c2cccc(Cl)c2C)n1,4.32% (inactive),–,–
CC(C)(C)S(=O)(=O)c1ccc2nccc(Nc3n[nH]c4ccc(F)cc34)c2c1,0.933% (inactive),–,–
Cc1ncc(NC(=O)c2cccc(C(F)(F)F)c2)cc1-c1cnc(OC2CCOCC2)c(N2CCOCC2)c1,-15.9% (inactive),–,–
C[C@@H]1O[C@@H](O[C@@H]2\C=C/C=C\C=C/C=C\C[C@H](C)OC(=O)/C=C\[C@H]3O[C@@H]3C[C@H](O)C[C@]3(O)C[C@@H](O)[C@@H](C(=O)O)[C@H](C2)O3)[C@H](O)[C@H](N)[C@@H]1O,-8.6% (inactive),–,–
CCC[C@H](NC(=O)/C(C#N)=C/c1cccc(Br)n1)c1ccccc1,–,20 µM (active),–
CCc1ccc2nc(Nc3cc(Cc4ccccc4)nc(NC4CCC(O)CC4)n3)sc2c1 (centres undefined),-27.5% (inactive),–,–
COCCOC(=O)N1CCN(S(=O)(=O)c2cc(F)c(Oc3ccc(Cl)cc3)c(F)c2)C(C(=O)NO)C1 (centres undefined),–,31.6 µM (active),–
COC(=O)C1=C(C)NC(c2ncc(F)cc2F)=N[C@H]1c1ccc(F)cc1Cl,1.01% (inactive),–,–
O=C(c1c(F)ccc(NS(=O)(=O)N2CC[C@@H](F)C2)c1F)c1c[nH]c2ncc(-c3cnc(C4CC4)nc3)cc12,–,–,inactive
CC(=O)N1CCC[C@H]1C(=O)N[C@@H](Cc1cnc[nH]1)C(=O)N[C@@H](CO)C(=O)N[C@@H](CS)C(=O)N[C@@H](CC(N)=O)C(N)=O (Ac-PHSCN-NH2),–,–,inactive
CCCC(CCC)C(=O)Nc1ccn([C@@H]2O[C@H](CO)[C@@H](O)C2(F)F)c(=O)n1,-14.9% (inactive),–,–
CCN1C(=O)N2Cc3cc(OC)cc(OC)c3[C@@H](C)C=C2C12CCN(Cc1cc(C)cc(C)c1)CC2,-29.9% (inactive),–,–
CO[C@H]1C[C@@H]2CC[C@@H](C)[C@@](O)(O2)C(=O)C(=O)N2CCCC[C@H]2C(=O)O[C@H]([C@H](C)C[C@@H]2CC[C@@H](OCCO)[C@H](OC)C2)CC(=O)[C@H](C)/C=C(/C)[C@@H](O)[C@@H](OC)C(=O)[C@H](C)C[C@H](C)/C=C\C=CC=C1C,-0.862% (inactive),–,–
COc1ccc(-c2oc3ncnc(N)c3c2-c2ccc(NC(=O)Nc3cc(C(F)(F)F)ccc3F)cc2)cc1,-2.39% (inactive),–,–
COc1ccccc1C(=O)Nc1cc2c(cc1N1CCCCC1)n(C)c(=O)n2C,–,–,inactive
CCOc1cc(C(C)(C)C)ccc1C1=N[C@@](C)(c2ccc(Cl)cc2)[C@@](C)(c2ccc(Cl)cc2)N1C(=O)N1CCN(CC(=O)N2CCOCC2)CC1,–,–,inactive [at 37.9 µM]
CNC(=O)c1ccccc1Nc1nc(Nc2ccc3c(c2OC)CCC[C@@H](N2CCN(CCO)CC2)C3)ncc1Cl,-20.3% (inactive),–,–
O=C(O)CC(C(=O)O)n1c(O)c(C2=c3cc(Br)ccc3=NC2=O)sc1=S (centres undefined),–,–,inactive
CC/C(=C(/c1ccc(/C=C/C(=O)O)cc1)c1ccc2[nH]ncc2c1)c1ccc(F)cc1Cl,-2.77% (inactive),–,–
